PubChem BioAssay (NCI)
Compounds without any hit were thinned out: in the full panel of roughly 79,000, 15% have a hit. Unmarked numbers belong to inactive results. Active and inactive are the calls of the source. No stated cut-off is given here; in the data, active means growth inhibition above about 70%; inactive means the rest.

Experiments:
[1] = NCI Yeast Anticancer Drug Screen. Data for the rad50 strain (AID 155);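 further: 0% = growth of vehicle-only cultures of the same strain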; details: S. cerevisiae rad50 strain growth inhibition; at 50.0 µM; active compounds read high
How it was run: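 Inhibition values express reduced yeast growth in compound-treated cultures relative to vehicle-treated controls.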

[2] = NCI Yeast Anticancer Drug Screen. Data for the mec2-1 strain (AID 157); details: S. cerevisiae mec2-1 strain, at 50.0 µM, active compounds read high
How it was run: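 mec2-1 yeast strain, carrying an alteration in DNA damage repair or cell cycle control, was exposed to compounds; growth inhibition was measured relative to vehicle-treated controls.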

[3] = NCI Yeast Anticancer Drug Screen. Data for the sgs1 mgt1 strain (AID 161);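 further: 0% = growth of cultures given vehicle only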; details: S. cerevisiae sgs1 mgt1 strain, at 50.0 µM, active compounds read high
How it was run: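 Compounds are added to genetically altered yeast, and growth is compared with cultures given vehicle alone to give percent inhibition.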

[4] = NCI Yeast Anticancer Drug Screen. Data for the cln2 rad14 strain (AID 165);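 further: 0% = growth equal to vehicle treated cultures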; details: S. cerevisiae cln2 rad14 strain, at 50.0 µM, active compounds read high
How it was run: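 Yeast carrying cln2 and rad14 alterations (cell cycle control and DNA damage repair) were exposed to compounds. Growth inhibition was measured against vehicle-treated controls.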

[5] = NCI Yeast Anticancer Drug Screen. Data for the bub3 strain (AID 167); details: S. cerevisiae bub3 mutant strain, at 50.0 µM, active compounds read high
How it was run: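 Steps: expose the mutant yeast strain to compound; grow alongside vehicle-treated cultures; measure growth; express inhibition against the vehicle cultures.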

[6] = NCI Yeast Anticancer Drug Screen. Data for the mlh1 rad18 strain (AID 175); details: S. cerevisiae mlh1 rad18 strain growth inhibition; at 50.0 µM; active compounds read high
How it was run: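 Growth inhibition of the yeast strain was measured after compound exposure and expressed relative to vehicle-treated controls. The strain carries defined defects in DNA damage repair.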

| Structure (SMILES) | growth inhibition [1] | growth inhibition [2] | growth inhibition [3] | growth inhibition [4] | growth inhibition [5] | growth inhibition [6] |
| --- | --- | --- | --- | --- | --- | --- |
| CN(C)C(=O)OC1CCCCC1 | -8.1% | -9.4% | -18.8% | -18.7% | -19.6% | -12.6% |
| CCCCCC1CCC(OC(=O)NC)CC1 (stereo unspecified) | 2% | 9.85% | -0.6% | -19.9% | 25.4% | -6.95% |
| COc1ccccc1NC1Oc2cc3c(cc2C(c2cc(OC)c(OC)c(OC)c2)C1C)OCO3 (stereo unspecified) | -16.4% | -26.1% | -1.25% | -0.85% | -2.8% | -5.35% |
| Cc1nn(-c2ccccc2)c(SC(C)(C)C)c1C=NCCN=Cc1c(C)nn(-c2ccccc2)c1SC(C)(C)C | 28.6% | 15.3% | 18.2% | 24.3% | -5.85% | 18.8% |
| Cc1ccc2c(c1-c1ccccc1)C(=O)OC2 | -5.4% | -3.05% | 2.15% | 5.35% | 6.25% | -3.3% |
| O=C(O)c1[nH]c2c(=O)[nH]c(=O)[nH]c2c1Br | 5.25% | -2.8% | -15.9% | -4.35% | 2.15% | 15% |
| COC(=O)c1c(-c2ccccc2)cc2c3cc(-c4ccccc4)c(C(=O)OC)n3c3ccccc3n12 | -2.35% | -4.55% | -31.5% | -23.9% | -1.95% | -10.6% |
| O=C1CSC(c2c(F)cccc2Cl)N1c1nncs1 (stereo unspecified) | 9.4% | -2% | 31.4% | 13% | 29.6% | 10% |
| O=C(CCc1ccco1)CCc1ccco1 | 7.6% | -3.35% | 5.45% | -9.05% | -3.5% | -0.6% |
| CCOC(=O)NC(=O)c1cn(CCN2CCN(c3ncnc4nc[nH]c34)CC2)c(=O)[nH]c1=O | 18.9% | 16.6% | 14.4% | 12.7% | -4.3% | 23.1% |
| CCCCCNC(=O)c1ccc(C)cc1 | 2.5% | -4.15% | 1.05% | -12.6% | -10.8% | -70% |
| COc1cc2oc(-c3ccc(O)cc3)cc(=O)c2c(OC)c1OC | -4.35% | -5.95% | -2.35% | -26.7% | 17.9% | 12.3% |
| O=Nc1ccc(O)cc1Cc1ccccc1 | -10.4% | -5.95% | -19.8% | -5.3% | 5.1% | -1.5% |
| O=C1Nc2ccc3[nH]ncc3c2C1=O | 11.7% | -0.65% | -2.45% | -11.8% | -9.55% | 7.6% |
| CS(=O)(=O)OC[C@@H](O)[C@@H](O)COS(C)(=O)=O | -2.15% | 7.4% | -1.85% | -57.1% | 3.55% | -6.85% |
| CCCCOC(=O)c1cc2ccccc2oc1=O | 34.5% | 9.9% | 25.1% | 15.7% | 27.2% | 34% |
| CN1C(=O)C(=O)N(C)C(=O)C1=O | 8.75% | 11.2% | 10.7% | 7.1% | 12.8% | 9.6% |
| Cn1ncc2c(=S)[nH]c(=S)[nH]c21 | 19.4% | -9.25% | 2.5% | 7.85% | 2.3% | 1.85% |
| O=C(c1ccc(F)cc1)c1ccc2ccccc2c1C(=O)O | 4.4% | 7.65% | 13.1% | 14.3% | 38.2% | -11.3% |
| C=CCC(C(=O)O)c1ccccc1 (stereo unspecified) | -11.2% | -12.2% | -5.2% | -29.9% | -14.6% | 1.75% |
| CSc1ccc2c(cc1=O)[C@@H](NC(=O)c1ccc([N+](=O)[O-])cc1)CCc1cc(O)c(O)c(O)c1-2 | 37.3% | 33.5% | 39.2% | 23.1% | 43.8% | 50% |

| Structure (SMILES) | growth inhibition [1] | growth inhibition [2] | growth inhibition [3] | growth inhibition [4] | growth inhibition [5] | growth inhibition [6] |
| --- | --- | --- | --- | --- | --- | --- |
| COC(=O)NN=C1C(C)(C)C(=NNC(=O)OC)C1(C)C | 2.25% | -15.5% | -8.6% | 27.1% | -17.6% | -5.4% |
| CCOC(=O)C1=C(C)N(Cc2ccccc2)C2(O)C1=CC(=O)C(Cl)=C2Cl (stereo unspecified) | 72.8% (active) | 45.5% | 46.8% | 54.9% | 49.5% | 42.4% |
| Cc1ccccc1C1=CCCCCC1 | -5.15% | -17.6% | -2.8% | 0.75% | -7.65% | -9.8% |
| Fc1ccccc1-c1ccccc1 | -26.4% | -1.5% | -13.5% | -37.5% | -10.8% | -11.2% |
| CC(=O)N(C)O | 21.2% | 17.4% | -4.05% | -5.85% | -19.9% | -0.4% |
| Cc1c(-c2ccccc2)nnn1-c1ccc(F)cc1F | 1.7% | -28.8% | 13.4% | -10.6% | 20.8% | -9.35% |
| CC[C@@]12CCC(=S)N(CCSc3ccccc3)[C@@H]1c1c(n(S(=O)(=O)c3ccc(OC)cc3)c3ccccc13)CC2 | -38% | -18.1% | 0.3% | -15.9% | 0.7% | -5.3% |
| O=c1cc([N+](=O)[O-])c2c([nH]1)CCC2 | -5.3% | 1.3% | 12.8% | -27.8% | -6.15% | -0.5% |
| O=C1CCCC(C(Sc2ccccc2)(Sc2ccccc2)Sc2ccccc2)C1 (stereo unspecified) | 62.2% | 5.1% | 65.2% | 37.6% | 21.9% | 81.3% (active) |
| Nc1c(-c2nc3ccccc3[nH]2)sc(=S)n1-c1ccccc1 | -6.4% | -21.4% | 1.75% | 2.2% | -4.2% | -17.9% |
| CCOC(=O)C1=C(C)NC(=O)NC1c1ccc(OC)cc1OC (stereo unspecified) | -2.15% | -25.6% | -11.7% | 18.6% | -18% | -6.5% |
| CCSCC(N)C(=O)O (stereo unspecified) | -16.1% | 2.5% | 7.45% | -7.25% | 3.35% | -9% |
| CCOC(=O)c1c(C)[nH]c(=S)c(C#N)c1-c1ccco1 | 17.7% | 6.15% | 10.8% | 4.4% | -3.35% | 28% |
| O=C(O)CCC(NC(=O)c1ccc(Nc2nc3ccccc3nc2C(=O)O)cc1)C(=O)O (stereo unspecified) | -2% | -11.2% | -6.15% | 3% | 0% | 0.65% |
| CC(=O)NC1c2ccccc2-c2ccccc21 | -5.1% | 34.2% | -1.15% | 42% | 17.3% | 3.8% |
| O=c1c2cc(Cl)ccc2on1CN1CCOCC1 | 3.4% | 11.4% | 17% | -3.9% | 5.4% | 5.8% |
| NCC(=O)N[C@H]1c2ccsc2/C(=N/O)[C@H]1O | 3.1% | 5.95% | 3.65% | 11.3% | -10.2% | 33.2% |
| CCOC(=O)Cc1[nH]c(C(=O)OCC)c(CC(=O)OCC)c1C(=O)OCC | 6.3% | 8.45% | 8.3% | -4.2% | 0.1% | 15.7% |
| CN1C(=O)C(O)(CC(=O)c2ccccc2)c2ccccc21 (stereo unspecified) | 0.15% | 17.7% | 3.3% | -23.9% | 23.4% | -5.65% |
| COc1ccc(C(=O)/C=C/C(C)=C/C=N/N(C)c2ccccc2)cc1 | 14% | 18.4% | -0.5% | -39.9% | 17.1% | 17.8% |
